From PubChem BioAssay AID463173 (ICCB-Longwood Screening Facility, Harvard Medical School, 2010)
The whole screen tested about 52,000 compounds, of which about 4,300 (8.3%) were called active. Only a selection was taken, and actives are over-represented in it overall. Unmarked numbers belong to inactive results. No stated cut-off is given here; in the data, active means survival mostly below about 52% (no sharp cut-off); inactive means mostly above about 56%.

Each compound was assayed on DeltatarO mutant (assay: growth inhibition of S. aureus wild type versus tarO mutant, primary screen, teichoic acid synthesis inhibitors, RN4220, OD600 (AID 463173)). Conditions: OD600, 18 h, hits give low values, screened at 18.75 µg/mL (by protocol).

Row | Compound | survival
1 | CCN(CC)N=Nc1ccc(NC(C)=O)cc1 | 113%
2 | COc1ccc(N2CC(NC(=O)c3c(F)cccc3Cl)CC2=O)cc1OC (stereo not given) | 95%
3 | Cc1cc(C)nc(-n2nc(C)c3c2N(Cc2ccccc2F)C(=O)CC3c2ccc(Cl)cc2)n1 (stereo not given) | 100%
4 | COc1ccccc1NC(=O)c1cc(=O)c2ccc(C)c(C)c2o1 | 41% (active)
5 | Cc1ccc(C2C=C(c3ccccc3)Nc3nc(NS(C)(=O)=O)nn32)cc1 (stereo not given) | 67%
6 | Cc1ccc(N2CC(C(=O)NCCS(=O)(=O)N3CCN(c4ccc(F)cc4)CC3)CC2=O)cc1 (stereo not given) | 89%
7 | COc1ccc(CNC(=O)c2ccc(NC(=O)N3CCSc4ncccc43)cc2)c(OC)c1 | 81%
8 | COc1ccc(N2CC(C(=O)Nc3ccccc3-c3nc(-c4ccc(C)cc4)no3)CC2=O)cc1 (stereo not given) | 54% (active)
9 | O=C(Nc1ccc(N2CCC(c3ccccc3)C2)c(C(=O)O)c1)c1ccc(Cl)cc1 (stereo not given) | 60%
10 | O=C(c1ccc2c(c1)CCN2S(=O)(=O)c1ccc(Cl)cc1)N1CCN(c2ccccc2)CC1 | 58%
11 | Cc1ccc(NC(=O)c2nc(S(C)(=O)=O)ncc2N(Cc2ccc(C(C)(C)C)cc2)Cc2ccco2)cc1C | 52%
12 | COc1ccc(OC)c(NC(=O)c2ccc3c(Cl)c4c(nc3c2)CCCC4)c1 | 82%
13 | Cc1ccc(/C=C/c2onc(C)c2S(=O)(=O)N2CCC(C(=O)NCc3ccco3)CC2)cc1 | 74%
14 | CC(C)CNCC1OCc2ccccc2CO1 | 98%
15 | CC(=O)c1ccc(N2CCN(c3nc4ccccc4c4nc(-c5cccc(C)c5)nn34)CC2)cc1 | 41% (active)
16 | Cc1ccc(NC(=O)N2CC3CCCN3c3ccccc32)c(C)c1 (stereo not given) | 86%
17 | Cc1ccc(-c2noc(CNC(=O)COc3cc(C)c(Br)c(C)c3)n2)cc1 | 80%
18 | Cc1ccccc1C(=O)Nc1c(C)nc2ccccn2c1=O | 37% (active)
19 | CS(=O)(=O)c1ncc(N(Cc2ccccc2)Cc2ccco2)c(C(=O)Nc2cccc(C(F)(F)F)c2)n1 | 52%
20 | COc1ccc(CNc2ncnc3c2c(-c2ccccc2)cn3-c2cccc(C)c2)cc1 | 67%

Row | Compound | survival
21 | CCc1ccccc1NC(=O)NC(CC)Cn1nnc2ccccc2c1=O (stereo not given) | 61%
22 | O=C(Nc1ccc(Br)cc1)c1ccc2c3c(onc13)-c1ccccc1C2=O | 72%
23 | CCOC(=O)c1ccc(N2C(=O)c3n[nH]c(-c4cccs4)c3C2c2ccc(CC)cc2)cc1 (stereo not given) | 99%
24 | CCOc1ccc(NC(=O)c2cnc3sc(N4CCOCC4)nn3c2=O)cc1 | 97%
25 | Cc1nn(-c2ccccc2)c(OC(=O)C(C)C)c1Sc1ccccc1 | 48%
26 | Fc1ccc(-c2cc(-c3nc(-c4cccc(Cl)c4)no3)[nH]n2)cc1 | 88%
27 | O=C(Cn1cc(S(=O)(=O)Cc2ccccc2F)c2ccccc21)NCc1ccccc1 | 87%
28 | COc1cc2nc(SCc3ccc(C)cc3)n3nc(CCn4nc(C)cc4C)nc3c2cc1OC | 58%
29 | Cc1cccc(NC(=O)c2oc3ccccc3c2NC(=O)c2cc(=O)c3ccccc3o2)c1 | 73%
30 | COc1cc(-c2noc(-c3ccc(NC4CCCCC4)c([N+](=O)[O-])c3)n2)cc(OC)c1OC | 76%
31 | CCOc1ccc(NC(=O)c2cnn3c2NC(c2cccc(OC)c2)=CC3c2ccccc2)cc1 (stereo not given) | 49%
32 | COc1ccc(NC(=O)CSc2nnc(NC(=O)Nc3ccccc3)s2)cc1OC | 86%
33 | COc1ccc(C(=O)NCc2ccc3c(c2)CCN3C(=O)c2ccccc2)cc1 | 84%
34 | CCN(CC)C(=O)C1CCCN(c2ncnc3onc(C)c23)C1 (stereo not given) | 99%
35 | CCN(CC)C(=O)Cn1cc(SCC(=O)Nc2cccc(C)c2)c2ccccc21 | 69%
36 | Cc1ccc(NC(=O)CCNS(=O)(=O)c2ccc3c(c2)CCN3C(=O)C2CC2)c(Cl)c1 | 83%
37 | O=C(Cn1ncc2c([nH]c3ccccc32)c1=O)Nc1cc(F)ccc1F | 81%
38 | CCCn1c(-c2ccc(S(=O)(=O)N3CCOCC3)cc2)csc1=Nc1ccc(OCC)cc1 | 70%
39 | Cc1cc(Br)ccc1NC(=O)CN1C(=O)c2cccnc2Sc2ccccc21 | 90%
40 | CCC(CC)C(=O)Nc1ccc(-c2cn3cccnc3n2)cc1 | 91%

Row | Compound | survival
41 | Cc1oc2ncnc(N3CCOCC3)c2c1C(=O)N1CCN(c2cccc(C(F)(F)F)c2)CC1 | -5% (active)
42 | CCC(C)(C)NC(=O)C(NS(=O)(=O)c1cccs1)c1ccccc1 (stereo not given) | 84%
43 | Cc1ccc2nc(NS(=O)(=O)c3ccc(Cl)cc3)c(Nc3ccc(C(=O)O)cc3)nc2c1 | 109%
44 | CCOC(=O)c1cnc2ccc(C(=O)OC)cc2c1Nc1ccccc1CC | -3% (active)
45 | Cc1ccc(-n2ncc(C(=O)NCCCN3CCN(C)CC3)c2C2CCN(C(=O)OC(C)(C)C)CC2)cc1 | 96%
46 | CC1=C(C(=O)Nc2ccc(C)cc2Cl)C2(CCCCCC2)OC1=O | 89%
47 | Cc1ccc(C)c(NC(=O)CCCn2nc(C)c3sc4ccccc4c3c2=O)c1 | 85%
48 | CCOc1ccc(C2CC(=O)Nc3cc4c(cc32)OCO4)cc1OC (stereo not given) | 120%
49 | CCCC1(C(=O)OCC)NC(c2ccccc2F)C2C(=O)N(c3ccccc3)C(=O)C21 (stereo not given) | 88%
50 | Cc1ccc(NCc2nnc(SCc3cc(C)ccc3C)o2)c(C)c1 | 91%
51 | CC1CCC(NC(=O)CCc2cn(Cc3ccc(F)cc3)c3ccccc23)CC1 (stereo not given) | 60%
52 | N=C(N)N1CCN(CC(O)COc2ccccc2)CC1 (stereo not given) | 84%
53 | CCOc1ccc(-c2c(C)nn3c(-c4ccccc4)c(C(=O)NCCOC)cnc23)cc1OCC | -5% (active)
54 | CCOc1ccccc1N1CC(c2nc3ccccc3n2CCOc2ccc(OC)cc2)CC1=O (stereo not given) | 62%
55 | CCOc1ccc(C(=O)OC(C)CN2CCCCC2)cc1 (stereo not given) | 96%
56 | CCOc1ccc(NC(=O)Nc2ccc3snnc3c2)cc1 | 110%
57 | O=C(CCSCc1ccccc1Cl)N1CCN(c2ccc(F)cc2)CC1 | 66%
58 | COc1cccc(NS(=O)(=O)c2ccc3[nH]cc(C(=O)N4CCCCCC4)c(=O)c3c2)c1 | 124%
59 | CCc1ccc(N(CC)C(=O)c2cc3c(=O)oc4ccc(C)cc4c3s2)cc1 | 42% (active)
60 | Cc1ccc2onc(CC(=O)N(C)c3ccccc3)c2c1 | 52%
